According to PubChem BioAssay (NCI):
The panel holds about 79,000 compounds, 15% with a hit somewhere; the sample as a whole holds those more often. Activity calls are given as the source filed them. Rule as the data show it: active = growth inhibition above about 70%; inactive = the rest.

Legend:
[1] = NCI Yeast Anticancer Drug Screen. Data for the rad52 strain (AID 147);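 also: 0% = growth of vehicle-treated control cultures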; conditions: S. cerevisiae rad52 mutant growth inhibition, active compounds read high
How it was run: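 Measured: yeast growth inhibition. System: strain with a defined DNA damage repair alteration. Reference: vehicle-treated control cultures.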

[2] = NCI Yeast Anticancer Drug Screen. Data for the wt1 strain (AID 149);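 also: 0% = growth of vehicle-treated wt1 cultures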; conditions: S. cerevisiae wt1 strain (SPY 50644) growth inhibition, active compounds read high
How it was run: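 Growth inhibition read against vehicle controls after compound exposure of the wt1 yeast strain.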

[3] = NCI Yeast Anticancer Drug Screen. Data for the rad50EPP+ strain (AID 151);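 also: 0% = growth of vehicle-treated control cultures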; conditions: S. cerevisiae rad50 mutant strain, active compounds read high
How it was run: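 One strain with a rad50 alteration (rad50EPP+) was compound-treated, its growth then compared to that of vehicle controls.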

[4] = NCI Yeast Anticancer Drug Screen. Data for the mgt1 strain (AID 153); conditions: S. cerevisiae mgt1 mutant growth inhibition, active compounds read high
How it was run: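 After exposure of the mgt1 yeast mutant to compound, growth was measured and reported as inhibition compared with vehicle controls.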

[5] = NCI Yeast Anticancer Drug Screen. Data for the rad50 strain (AID 155);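 also: 0% = growth of vehicle-only cultures of the same strain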; conditions: S. cerevisiae rad50 strain growth inhibition, active compounds read high
How it was run: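 Readout: growth inhibition relative to vehicle-treated cultures. Compound exposure was carried out in a genetically defined yeast strain deficient in DNA damage repair.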

[6] = NCI Yeast Anticancer Drug Screen. Data for the mec2-1 strain (AID 157); conditions: S. cerevisiae mec2-1 strain, active compounds read high
How it was run: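 Test agents were screened against the mec2-1 yeast strain, with defined DNA repair or cell cycle alteration. Growth was scored as inhibition against vehicle-only controls.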

[7] = NCI Yeast Anticancer Drug Screen. Data for the sgs1 mgt1 strain (AID 161);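 also: 0% = growth of cultures given vehicle only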; conditions: S. cerevisiae sgs1 mgt1 strain, active compounds read high
How it was run: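 Read-out: growth inhibition vs vehicle controls. Cells: mutant yeast strain deficient in DNA damage repair.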

[8] = NCI Yeast Anticancer Drug Screen. Data for the CLN2oe strain (AID 163);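 also: 0% = growth of vehicle-only control cultures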; conditions: S. cerevisiae CLN2oe strain, active compounds read high
How it was run: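 Here, growth inhibition in a cell-cycle-altered yeast strain after compound exposure was quantified against vehicle control growth.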

[9] = NCI Yeast Anticancer Drug Screen. Data for the cln2 rad14 strain (AID 165);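 also: 0% = growth equal to vehicle treated cultures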; conditions: S. cerevisiae cln2 rad14 strain, active compounds read high
How it was run: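 Growth of compound-exposed yeast (cln2 rad14 genotype) measured and expressed as inhibition relative to vehicle.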

[10] = NCI Yeast Anticancer Drug Screen. Data for the bub3 strain (AID 167); conditions: S. cerevisiae bub3 mutant strain, active compounds read high
How it was run: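 Readout: yeast growth inhibition, expressed relative to vehicle-only wells. The test organism is a mutant strain from a panel with lesions in DNA repair or checkpoint genes.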

[11] = NCI Yeast Anticancer Drug Screen. Data for the wt2 strain (AID 169);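 also: 0% = growth of vehicle-treated yeast cultures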; conditions: S. cerevisiae wt2 strain growth inhibition, active compounds read high
How it was run: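 Genetically defined yeast strains from a DNA-repair/cell-cycle panel were used. Compound-exposed yeast growth was measured, and the inhibition was calculated relative to vehicle treatment.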

[12] = NCI Yeast Anticancer Drug Screen. Data for the mlh1 strain (AID 171);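 also: 0% = growth of vehicle-treated control cultures of the same strain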; conditions: S. cerevisiae mlh1 strain growth inhibition, active compounds read high
How it was run: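 Here the genetically defined yeast mutant is grown with each compound, and the extent to which its growth falls below that of vehicle-exposed cells is reported.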

[13] = NCI Yeast Anticancer Drug Screen. Data for the sgs1 strain (AID 173);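 also: 0% = growth of vehicle-only control cultures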; conditions: S. cerevisiae sgs1 mutant, active compounds read high
How it was run: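 Relative growth inhibition, referenced to vehicle, was determined in a yeast strain with a defined alteration affecting DNA damage repair or cell cycle control after compound exposure.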

[14] = NCI Yeast Anticancer Drug Screen. Data for the mlh1 rad18 strain (AID 175); conditions: S. cerevisiae mlh1 rad18 strain growth inhibition, active compounds read high
How it was run: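 In this whole-cell yeast screen, a strain with altered DNA damage repair is challenged with compound, and its growth is measured against matched vehicle-treated controls.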

[15] = NCI Yeast Anticancer Drug Screen. Data for the rad18 strain (AID 177); conditions: S. cerevisiae rad18 mutant growth inhibition, active compounds read high
How it was run: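 Screen uses a yeast strain with a defined lesion in DNA damage repair; compound effect is read as loss of growth compared to untreated vehicle cultures.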

[16] = at 5.0 µM (retest, dose inferred, filed as 0.5)
[17] = at 50.0 µM (retest, dose inferred, filed as 5.0)

Measured: growth inhibition

c1c(N2CCOCC2)ssc1=[N+]1CCOCC1
inactive: [1]; at 1.2 µM 0% | [1]; at 3.7 µM 0% | [1]; at 11.0 µM -4% | [1]; at 33.0 µM -4% | [1]; at 100.0 µM -2% | [2]; at 1.2 µM -3% | [2]; at 3.7 µM -1% | [2]; at 11.0 µM 0% | [2]; at 33.0 µM 0% | [2]; at 100.0 µM -1% | [3]; at 1.2 µM 1% | [3]; at 3.7 µM 3% | [3]; at 11.0 µM 3% | [3]; at 33.0 µM 3% | [3]; at 100.0 µM 5% | [4]; at 1.2 µM 0% | [4]; at 3.7 µM 2% | [4]; at 11.0 µM -1% | [4]; at 33.0 µM 0% | [4]; at 100.0 µM 1% | [5]; at 1.2 µM -3% | [5]; at 3.7 µM -2% | [5]; [16] 4% | [5]; at 11.0 µM -5% | [5]; at 33.0 µM -3% | [5]; [17] 1% | [5]; at 50.0 µM 54.5% | [5]; at 100.0 µM -2% | [6]; at 1.2 µM 0% | [6]; at 3.7 µM -2% | [6]; [16] 0% | [6]; at 11.0 µM -1% | [6]; at 33.0 µM -1% | [6]; [17] 3% | [6]; at 50.0 µM 51.1% | [6]; at 100.0 µM 1% | [7]; [16] 4% | [7]; [17] 2% | [7]; at 50.0 µM 69.1% | [8]; at 1.2 µM 0% | [8]; at 3.7 µM 4% | [8]; at 11.0 µM 3% | [8]; at 33.0 µM 2% | [8]; at 100.0 µM 0% | [9]; [16] -1% | [9]; [17] 7% | [9]; at 50.0 µM 20.7% | [10]; at 1.2 µM 0% | [10]; at 3.7 µM 0% | [10]; [16] -1% | [10]; at 11.0 µM 1% | [10]; at 33.0 µM -2% | [10]; [17] 6% | [10]; at 50.0 µM 51.5% | [10]; at 100.0 µM -2% | [11]; at 1.2 µM 0% | [11]; at 3.7 µM -1% | [11]; at 11.0 µM 0% | [11]; at 33.0 µM 0% | [11]; at 100.0 µM 1% | [12]; at 1.2 µM -1% | [12]; at 3.7 µM 0% | [12]; at 11.0 µM 0% | [12]; at 33.0 µM 0% | [12]; at 100.0 µM -5% | [13]; at 1.2 µM 0% | [13]; at 3.7 µM 1% | [13]; at 11.0 µM 3% | [13]; at 33.0 µM 2% | [13]; at 100.0 µM -3% | [14]; [16] 2% | [14]; [17] 9% | [15]; at 1.2 µM -1% | [15]; at 3.7 µM -2% | [15]; at 11.0 µM -1% | [15]; at 33.0 µM -1% | [15]; at 100.0 µM -2%
active: [14]; at 50.0 µM 82.7%
